# Reference: PubChem BioAssay (Tox21)
# Where “and” joins values, the source holds several entries; their conditions need not be identical. Equal entries are not always repeated. A number with no mark means an inactive call. Inconclusive results are not listed. Entries that show only a call come without a potency. Calls of active or inactive are those of the source. Unless noted, calls come from the whole dose curve; as a rule, active = well fitted curve in the direction sought with a large enough effect in the repeat runs; inconclusive = weak or mixed curves; inactive = no such curve, though single readings can be large; an effect the other way counts as inactive or inconclusive.
# Legend:
# [1] = target: Acetylcholinesterase (Homo sapiens) (UniProt P22303); assay: Acetylcholinesterase (AChE) small molecule antagonists: fluorescence cell-based qHTS assay (AID 1347398; calls by dose curve; note: nearly all actives have a fitted effect of over 50% in size); settings: Potency: AChE activity
# Summary of the method: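 Cellular AChE inhibition: SH-SY5Y cells treated with test chemical for 30 min at 37 C, then acetylthiocholine hydrolysis followed over 40 min at room temperature via thiocholine-reactive Thiolite Green fluorescence (490/520 nm).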
# [2] = target: Acetylcholinesterase (Homo sapiens) (UniProt P22303); assay: Acetylcholinesterase (AChE) small molecule antagonists: enzyme-based qHTS assay with human liver microsomes (AID 1347399; calls by dose curve; note: nearly all actives have a fitted effect of over 60% in size); settings: Potency: qHTS inhibition
# Summary of the method: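 Recombinant human AChE (50 mU/mL in the enzyme mix) and human liver microsomes (0.25 mg/mL final) were preincubated with compound and NADPH (0.25 mg/mL final) for 30 min at 37 C. Acetylthiocholine/DTNB was then added; thiocholine was read colorimetrically after 10 min at room temperature.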
# [3] = target: Cytochrome P450 2D6 (Homo sapiens) (UniProt P10635); assay: Cytochrome P450 Family 2 Subfamily D Member 6 (CYP2D6) small molecule antagonists: luciferase reporter qHTS assay (AID 1671196); note: nearly all actives have a fitted effect of over 50% in size
# Summary of the method: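 Test chemicals meet CYP2D6 plus proluciferin substrate (10 min, RT); NADPH regenerating solution then drives turnover for 1 h. Detection reagent halts the reaction; luminescence measured after 20 min.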
# [4] = target: Cytochrome P450 2C19 (Homo sapiens) (UniProt P33261); assay: Cytochrome P450 Family 2 Subfamily C Member 19 (CYP2C19) small molecule antagonists: luciferase reporter qHTS assay (AID 1671197); note: nearly all actives have a fitted effect of over 65% in size
# Summary of the method: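 P450-Glo CYP2C19 screening system; proluciferin substrate; DMSO compound stocks; 10 min RT preincubation; NADPH regeneration, 1 h at 37C; luciferin detection reagent, 20 min RT; luminescence as RLU.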
# [5] = target: Cytochrome P450 2C9 (Homo sapiens) (UniProt P11712); assay: Cytochrome P450 Family 2 Subfamily C Member 9 (CYP2C9) small molecule antagonists: luciferase reporter qHTS assay (AID 1671198); note: nearly all actives have a fitted effect of over 50% in size
# Summary of the method: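 CYP2C9 activity was measured with a P450-Glo proluciferin substrate. Enzyme–substrate mix was held with compound for 10 min at room temperature, then NADPH regeneration solution was added for 1 h at 37C. Luciferin product was read as luminescence.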
# [6] = target: Cytochrome P450 1A2 (Homo sapiens) (UniProt P05177); assay: Cytochrome P450 Family 1 Subfamily A Member 2 (CYP1A2) small molecule antagonists: luciferase reporter qHTS assay (AID 1671199); note: nearly all actives have a fitted effect of over 50% in size
# Summary of the method: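 Steps: enzyme-substrate mix dispensed; test compounds and furafylline control pinned in; 10 min room temperature; NADPH regeneration solution added, 1 h; reaction stopped with luciferin detection reagent; luminescence read after 20 min.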
# [7] = target: Voltage-gated inwardly rectifying potassium channel KCNH2 (Homo sapiens) (UniProt Q12809); assay: Human Ether-a-go-go-Related Gene (hERG) channel small molecule antagonists: fluorescence cell-based qHTS assay (AID 1671200); note: nearly all actives have a fitted effect of over 50% in size
# Summary of the method: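 Thallium served as the potassium surrogate; its influx into dye-loaded U2OS cells carrying the channel was measured by fluorescence over 2 min.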
# [8] = target: Cytochrome P450 3A4 (Homo sapiens) (UniProt P08684); assay: Cytochrome P450 Family 3 Subfamily A Member 4 (CYP3A4) small molecule antagonists: luciferase reporter qHTS assay (AID 1671201); note: nearly all actives have a fitted effect of over 50% in size
# Summary of the method: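 Relative luminescence units after 20 min with luciferin detection reagent served as read-out. Beforehand, CYP3A4 turned over a proluciferin substrate for 1 h at room temperature with NADPH regeneration, following 10 min compound preincubation.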
# Potency is the fitted concentration of half-maximal effect.
# Cytochrome P450 2C9 (Homo sapiens), sequence (P11712 whole entry, looked up): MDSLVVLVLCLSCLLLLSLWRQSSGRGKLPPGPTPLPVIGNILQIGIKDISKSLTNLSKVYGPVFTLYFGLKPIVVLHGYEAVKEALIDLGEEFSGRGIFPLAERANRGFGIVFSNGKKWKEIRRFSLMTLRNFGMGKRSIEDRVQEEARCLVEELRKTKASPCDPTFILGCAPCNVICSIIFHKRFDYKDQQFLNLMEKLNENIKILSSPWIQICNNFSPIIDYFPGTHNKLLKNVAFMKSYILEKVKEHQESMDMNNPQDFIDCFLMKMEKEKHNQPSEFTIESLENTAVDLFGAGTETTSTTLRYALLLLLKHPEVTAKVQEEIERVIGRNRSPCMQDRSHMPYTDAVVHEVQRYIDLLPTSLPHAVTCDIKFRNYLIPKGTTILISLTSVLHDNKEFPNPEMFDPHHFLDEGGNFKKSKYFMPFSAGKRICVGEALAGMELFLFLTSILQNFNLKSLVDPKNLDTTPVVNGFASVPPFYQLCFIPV
# Voltage-gated inwardly rectifying potassium channel KCNH2 (Homo sapiens), sequence (Q12809 whole entry, looked up): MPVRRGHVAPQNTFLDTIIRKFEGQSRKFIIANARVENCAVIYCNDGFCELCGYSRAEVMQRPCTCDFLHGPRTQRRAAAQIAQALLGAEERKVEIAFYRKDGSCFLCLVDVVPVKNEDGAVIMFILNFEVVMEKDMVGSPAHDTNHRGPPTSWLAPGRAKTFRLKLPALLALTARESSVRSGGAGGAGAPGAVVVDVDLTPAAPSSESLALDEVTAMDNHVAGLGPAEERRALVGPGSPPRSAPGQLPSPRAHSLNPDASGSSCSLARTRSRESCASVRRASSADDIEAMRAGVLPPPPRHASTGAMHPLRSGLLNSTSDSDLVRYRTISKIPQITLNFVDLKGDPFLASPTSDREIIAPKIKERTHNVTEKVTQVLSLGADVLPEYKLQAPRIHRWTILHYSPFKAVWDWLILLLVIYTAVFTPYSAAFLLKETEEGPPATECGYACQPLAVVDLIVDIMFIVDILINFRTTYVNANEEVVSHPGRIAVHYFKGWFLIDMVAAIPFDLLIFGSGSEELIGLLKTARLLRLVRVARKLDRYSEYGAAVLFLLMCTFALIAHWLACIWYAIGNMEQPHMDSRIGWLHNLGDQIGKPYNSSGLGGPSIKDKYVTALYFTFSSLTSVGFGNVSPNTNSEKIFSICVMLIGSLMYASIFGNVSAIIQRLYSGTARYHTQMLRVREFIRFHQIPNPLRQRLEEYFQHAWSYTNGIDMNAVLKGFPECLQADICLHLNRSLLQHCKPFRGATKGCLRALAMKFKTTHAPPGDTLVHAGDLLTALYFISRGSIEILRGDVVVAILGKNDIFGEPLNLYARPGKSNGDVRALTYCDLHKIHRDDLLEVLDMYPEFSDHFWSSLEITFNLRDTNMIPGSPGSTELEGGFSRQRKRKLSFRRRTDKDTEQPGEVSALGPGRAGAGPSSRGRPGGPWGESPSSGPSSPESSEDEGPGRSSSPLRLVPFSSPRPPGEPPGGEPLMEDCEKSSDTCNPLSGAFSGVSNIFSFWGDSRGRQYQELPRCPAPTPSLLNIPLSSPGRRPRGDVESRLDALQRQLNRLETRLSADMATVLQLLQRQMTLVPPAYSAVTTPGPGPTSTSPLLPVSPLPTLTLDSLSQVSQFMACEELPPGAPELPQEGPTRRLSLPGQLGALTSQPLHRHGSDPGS
# Cytochrome P450 2C19 (Homo sapiens), sequence (P33261 whole entry, looked up): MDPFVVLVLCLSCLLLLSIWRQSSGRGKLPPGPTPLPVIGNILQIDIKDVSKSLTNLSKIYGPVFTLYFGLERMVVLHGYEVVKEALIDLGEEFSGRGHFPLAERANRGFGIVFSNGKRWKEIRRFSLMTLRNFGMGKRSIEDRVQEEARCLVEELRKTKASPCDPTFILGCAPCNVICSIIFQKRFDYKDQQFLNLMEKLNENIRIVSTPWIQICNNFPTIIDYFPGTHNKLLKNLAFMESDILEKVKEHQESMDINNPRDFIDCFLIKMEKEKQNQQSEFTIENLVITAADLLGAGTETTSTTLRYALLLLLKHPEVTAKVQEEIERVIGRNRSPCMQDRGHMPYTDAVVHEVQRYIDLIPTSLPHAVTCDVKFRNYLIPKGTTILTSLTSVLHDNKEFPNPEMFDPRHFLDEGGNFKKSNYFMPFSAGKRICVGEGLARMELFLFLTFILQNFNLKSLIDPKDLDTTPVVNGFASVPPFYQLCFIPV
# Acetylcholinesterase (Homo sapiens), sequence (P22303 whole entry, looked up): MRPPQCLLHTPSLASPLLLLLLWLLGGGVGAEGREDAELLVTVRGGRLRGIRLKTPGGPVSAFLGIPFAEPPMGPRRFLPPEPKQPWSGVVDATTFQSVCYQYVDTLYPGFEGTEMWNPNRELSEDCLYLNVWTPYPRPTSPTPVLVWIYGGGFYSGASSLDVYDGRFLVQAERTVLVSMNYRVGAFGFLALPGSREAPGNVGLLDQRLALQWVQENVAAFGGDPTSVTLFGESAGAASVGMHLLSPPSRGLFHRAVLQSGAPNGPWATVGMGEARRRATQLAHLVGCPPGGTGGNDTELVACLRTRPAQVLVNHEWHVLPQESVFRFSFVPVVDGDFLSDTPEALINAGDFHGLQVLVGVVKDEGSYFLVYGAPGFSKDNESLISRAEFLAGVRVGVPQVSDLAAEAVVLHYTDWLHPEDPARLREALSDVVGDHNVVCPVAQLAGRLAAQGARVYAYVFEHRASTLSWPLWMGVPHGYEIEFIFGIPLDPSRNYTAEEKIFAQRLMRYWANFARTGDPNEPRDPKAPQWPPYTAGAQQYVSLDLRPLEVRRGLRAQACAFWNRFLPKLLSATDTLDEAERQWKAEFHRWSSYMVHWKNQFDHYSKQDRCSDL
# Cytochrome P450 3A4 (Homo sapiens), sequence (P08684 whole entry, looked up): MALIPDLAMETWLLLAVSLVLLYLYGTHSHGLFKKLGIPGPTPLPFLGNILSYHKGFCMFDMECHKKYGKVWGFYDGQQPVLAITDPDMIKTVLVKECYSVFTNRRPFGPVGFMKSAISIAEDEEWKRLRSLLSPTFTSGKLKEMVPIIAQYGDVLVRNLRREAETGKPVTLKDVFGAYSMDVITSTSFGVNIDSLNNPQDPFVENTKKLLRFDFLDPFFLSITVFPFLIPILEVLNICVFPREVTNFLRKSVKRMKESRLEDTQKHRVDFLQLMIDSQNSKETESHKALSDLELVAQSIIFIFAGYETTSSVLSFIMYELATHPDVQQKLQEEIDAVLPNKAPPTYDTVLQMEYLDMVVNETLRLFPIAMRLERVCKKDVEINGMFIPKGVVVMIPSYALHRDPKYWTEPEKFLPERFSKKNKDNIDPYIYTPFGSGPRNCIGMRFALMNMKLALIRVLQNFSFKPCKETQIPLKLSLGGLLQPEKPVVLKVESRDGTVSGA
# Cytochrome P450 1A2 (Homo sapiens), sequence (P05177 whole entry, looked up): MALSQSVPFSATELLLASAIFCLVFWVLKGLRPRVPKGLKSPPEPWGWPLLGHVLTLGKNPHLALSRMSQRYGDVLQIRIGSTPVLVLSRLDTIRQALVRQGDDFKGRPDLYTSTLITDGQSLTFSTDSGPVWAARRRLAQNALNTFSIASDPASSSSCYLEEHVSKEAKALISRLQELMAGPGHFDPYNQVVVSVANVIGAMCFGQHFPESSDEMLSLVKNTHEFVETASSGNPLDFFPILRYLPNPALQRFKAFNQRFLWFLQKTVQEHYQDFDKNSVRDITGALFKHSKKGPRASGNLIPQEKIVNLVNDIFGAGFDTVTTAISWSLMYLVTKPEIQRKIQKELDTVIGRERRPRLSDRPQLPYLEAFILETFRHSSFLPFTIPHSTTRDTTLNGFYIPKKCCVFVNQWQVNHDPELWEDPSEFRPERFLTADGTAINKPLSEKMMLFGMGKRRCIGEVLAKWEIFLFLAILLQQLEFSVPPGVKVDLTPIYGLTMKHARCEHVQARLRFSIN
# Cytochrome P450 2D6 (Homo sapiens), sequence (P10635 whole entry, looked up): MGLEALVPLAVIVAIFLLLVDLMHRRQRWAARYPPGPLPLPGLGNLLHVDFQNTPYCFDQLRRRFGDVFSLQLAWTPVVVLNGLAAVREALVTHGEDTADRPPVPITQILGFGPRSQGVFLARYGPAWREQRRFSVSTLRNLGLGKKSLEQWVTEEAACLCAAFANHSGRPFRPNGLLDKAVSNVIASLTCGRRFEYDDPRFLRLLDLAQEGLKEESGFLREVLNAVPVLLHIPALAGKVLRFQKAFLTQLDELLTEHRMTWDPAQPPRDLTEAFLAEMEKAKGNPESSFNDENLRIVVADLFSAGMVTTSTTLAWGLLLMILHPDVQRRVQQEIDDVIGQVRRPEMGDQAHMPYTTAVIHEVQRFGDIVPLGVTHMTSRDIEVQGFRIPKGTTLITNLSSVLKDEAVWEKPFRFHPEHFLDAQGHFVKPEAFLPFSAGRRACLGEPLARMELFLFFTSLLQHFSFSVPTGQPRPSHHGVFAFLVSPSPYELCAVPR
SMILES,Potency [1],Potency [2],Potency [3],Potency [4],Potency [5],Potency [6],Potency [7],Potency [8]
O=C1NCN(c2ccccc2)C12CCN(CC1COc3ccccc3O1)CC2 (stereo unspecified),inactive,inactive,0.11 µM (active),4.36 µM (active),8.71 µM (active),inactive,7.56 µM (active),–
C[As+](C)(C)CC(=O)[O-],inactive,inactive,inactive,inactive,inactive,inactive,inactive,inactive
COS(=O)(=O)c1ccc(C)cc1,inactive,inactive,inactive,inactive,inactive,inactive,inactive,inactive
C[C@]12CC[C@@H]3c4ccc(OC(=O)N(CCCl)CCCl)cc4CC[C@H]3[C@@H]1CC[C@@H]2O,inactive,inactive,inactive,inactive,inactive,inactive,inactive,inactive
CCOc1cc(C(C)(C)C)ccc1C1COC(c2c(F)cccc2F)=N1 (stereo unspecified),inactive,inactive,5.43 µM (active),3.42 µM (active),12.2 µM (active),24.2 µM (active),13.3 µM (active),0.0683 µM (active)
Clc1ccc(C(Cl)(Cl)Cl)c(Cl)c1,inactive,inactive,31.9 µM (active),80.2 µM (active),inactive,–,–,–
NC(=O)CCl,inactive,inactive,inactive,inactive,inactive,inactive,inactive,inactive
CCOP(=S)(OCC)SCS(=O)(=O)CC,2.52 µM (active),12.6 µM (active),39.9 µM (active),5.64 µM (active),12.6 µM (active),35.6 µM (active),inactive,7.96 µM (active)
ClC(Cl)=C(c1ccc(Cl)cc1)c1ccc(Cl)cc1,inactive,inactive,inactive,409 nM (active) and 710 nM (active),14.5 µM (active) and 12.6 µM (active),5.78 µM (active) and 5.64 µM (active),39.9 µM (active) and 49 µM (active),inactive
CCOP(=O)(NC(C)C)Oc1ccc(SC)c(C)c1 (stereo unspecified),15.9 µM (active),71 µM (active),5.02 µM (active),1.59 µM (active),11.9 µM (active),2.75 µM (active),inactive,–
COP(=O)(OC)SCn1c(=O)oc2cc(Cl)cnc21,0.252 µM (active),71 µM (active),39.9 µM (active),25.2 µM (active),31.7 µM (active),39.9 µM (active),inactive,–
CCOC(=O)C1(c2ccccc2)CCN(CCC(C#N)(c2ccccc2)c2ccccc2)CC1,inactive,inactive,4.9 µM (active),9.77 µM (active),3.09 µM (active),inactive,0.601 µM (active),inactive
Clc1ccc(C(c2ccc(Cl)cc2)C(Cl)(Cl)Cl)cc1,inactive,inactive,inactive,20.2 nM (active) and 17.8 nM (active) and 69.2 nM (active),2.26 µM (active) and 10 µM (active) and 3.89 µM (active),12.6 µM (active) and 13.8 µM (active),13.8 µM (active),inactive
Oc1c(Cl)c(Cl)cc(Cl)c1Cl,inactive,inactive,inactive,inactive,21.8 µM (active),69.1 µM (active),inactive,inactive
Cc1cc(C(F)(C(F)(F)F)C(F)(F)F)ccc1NC(=O)c1cccc(I)c1C(=O)NC(C)(C)CS(C)(=O)=O,inactive,inactive,4.51 µM (active),inactive,20.1 µM (active),inactive,inactive,2.01 µM (active)
N#C/C=C/c1ccccc1,inactive,inactive,inactive,inactive,inactive,35.6 µM (active),inactive,inactive
N#CNC#N,inactive,inactive,inactive,inactive,inactive,inactive,inactive,inactive
S=C=Nc1cccc2ccccc12,inactive,inactive,14 µM (active),2.8 µM (active),4.98 µM (active),8.85 µM (active),inactive,3.14 µM (active)
c1cc[c]([Sb]([c]2ccccc2)[c]2ccccc2)cc1,inactive,inactive,inactive,17.8 µM (active),17.8 µM (active),inactive,–,–
C[C@]12Cc3nonc3C[C@@H]1CC[C@@H]1[C@@H]2CC[C@@]2(C)[C@H]1CC[C@]2(C)O,inactive,inactive,inactive,17.4 µM (active),24.5 µM (active),inactive,inactive,–
Nc1ccc(Sc2ccc(N)cc2)cc1,inactive,inactive,31.7 µM (active),5.03 µM (active),1.23 µM (active),35.6 µM (active),inactive,–
CC(Cl)CN(C)C (stereo unspecified),inactive,inactive,inactive,inactive,inactive,inactive,inactive,inactive
COP(=S)(OC)Oc1cc(Cl)c(Br)cc1Cl,inactive,inactive,inactive,17.8 µM (active),5.64 µM (active),11.2 µM (active),–,–
Nc1ccccc1C(=O)OC/C=C/c1ccccc1,inactive,inactive,–,–,–,–,–,–

SMILES,Potency [1],Potency [2],Potency [3],Potency [4],Potency [5],Potency [6],Potency [7],Potency [8]
Clc1ccc(CSC(Cn2ccnc2)c2ccc(Cl)cc2Cl)cc1 (stereo unspecified),inactive,inactive,–,–,–,–,–,–
COc1ccc(OC)c(CC(C)N)c1 (stereo unspecified),inactive,inactive,7.62 µM (active),inactive,inactive,inactive,inactive,inactive
BrC(Br)Br,inactive,inactive,25.2 µM (active),inactive,inactive,44.8 µM (active),inactive,–
CC(C)[C@H](C(=O)OC(C#N)c1cccc(Oc2ccccc2)c1)c1ccc(OC(F)F)cc1 (stereo partly specified),inactive,inactive,5.03 µM (active),17.8 µM (active),3.99 µM (active),inactive,inactive,–
Clc1ccc(CO/N=C(\Cn2ccnc2)c2ccc(Cl)cc2Cl)c(Cl)c1,inactive,inactive,–,–,–,–,–,–
CC1(C)CC/C(=C/c2ccc(Cl)cc2)C1(O)Cn1cncn1 (stereo unspecified),inactive,inactive,12.6 µM (active),0.223 µM (active),1.12 µM (active),35.4 µM (active),inactive,–
Cc1cccc(OP(=O)(Oc2cccc(C)c2)Oc2cccc(C)c2)c1,inactive,inactive,inactive,20 µM (active),35.6 µM (active),28.3 µM (active),inactive,–
CN(CCCC(O)c1cccnc1)N=O (stereo unspecified),inactive,inactive,inactive,inactive,inactive,inactive,inactive,–
CCOCn1c(-c2ccc(Cl)cc2)c(C#N)c(Br)c1C(F)(F)F,inactive,inactive,35.6 µM (active),4.48 µM (active),8.94 µM (active),0.633 µM (active),–,–
CCCCCCCCCBr,inactive,inactive,inactive,inactive,inactive,inactive,inactive,inactive
[Cl][Sb]([Cl])[Cl],inactive,inactive,inactive,inactive,inactive,inactive,inactive,inactive
O=C1C=CC(=O)c2ccccc21,inactive,inactive,15.9 µM (active),14.2 µM (active),11.2 µM (active),25.2 µM (active),21.9 µM (active),15.9 µM (active)
CCCCOP(=O)(CCCC)OCCCC,inactive,inactive,inactive,11.2 µM (active),31.7 µM (active),31.7 µM (active),inactive,–
CN(C)c1ccc(N=Nc2ccccc2)cc1,inactive,inactive,40 µM (active),20 µM (active),15.9 µM (active),3.56 µM (active),inactive,inactive
N#C/C=C/C#N,inactive,inactive,74.4 µM (active),18.7 µM (active),37.3 µM (active),29.6 µM (active),inactive,37.3 µM (active)
N#CSCSC#N,inactive,inactive,inactive,72.6 µM (active),32.4 µM (active) and 35.2 µM (active),23 µM (active) and 28 µM (active),56.2 µM (active) and 43.2 µM (active),inactive
CC[C@H](C)[C@H]1O[C@]2(C=C[C@@H]1C)C[C@@H]1C[C@@H](C/C=C(\C)[C@@H](O[C@H]3C[C@H](OC)[C@@H](O[C@H]4C[C@H](OC)[C@@H](O)[C@H](C)O4)[C@H](C)O3)[C@@H](C)/C=C/C=C3\CO[C@@H]4[C@H](O)C(C)=C[C@@H](C(=O)O1)[C@]34O)O2,inactive,inactive,33.3 µM (active),21 µM (active),10.5 µM (active),33.3 µM (active),inactive,9.39 µM (active)
CC(C)OS(C)(=O)=O,inactive,inactive,40.2 µM (active),inactive,inactive,40.2 µM (active),inactive,inactive
CC(O)C#N (stereo unspecified),inactive,inactive,inactive,inactive,inactive,inactive,inactive,inactive
NC(=O)c1ccc(N)nc1,inactive,inactive,inactive,inactive,inactive,inactive,inactive,inactive
Cc1cc(N=Nc2ccccc2C)ccc1N,inactive,inactive,63.3 µM (active),5.64 µM (active) and 8.94 µM (active),5.03 µM (active) and 5.64 µM (active),1.26 µM (active) and 2 µM (active),inactive,1.59 µM (active) and 7.1 µM (active)
N#Cc1ccc(O)cc1,inactive,inactive,inactive,89.4 µM (active),inactive,inactive,inactive,inactive
ClC1=C(Cl)[C@]2(Cl)[C@@H]3[C@@H](Cl)[C@@H](Cl)C[C@@H]3[C@@]1(Cl)C2(Cl)Cl,inactive,inactive,inactive,inactive,inactive,inactive,inactive,inactive
Oc1ccc2ccc3cccc4ccc1c2c34,inactive,inactive,inactive,20 µM (active),35.6 µM (active),0.894 µM (active),inactive,31.7 µM (active)
